DT40 TDP1 no CPT: qHTS for Inhibitors of human tyrosyl-DNA phosphodiesterase 1 (TDP1): qHTS in cells in absence of CPT. DT40 Tdp1-/- hTDP1 cells, no CPT, ATP luminescence, 48 h. Potency, µM (top dose mostly 46.2 µM), inactives show at the highest dose activity change, negative = growth inhibition, usual class: inhibitors. 420,000 compounds, 15% hits. AID 686978, 2013; further: potency means the concentration at half of the fitted maximal effect; on the % scale 0 is the no-effect control and ±100 the full control effect; nearly all actives have a fitted effect of over 55% in size
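Luminescent ATP content (CellTiter-Glo) served as the growth readout. Knockout chicken DT40 cells expressing human TDP1 were exposed to compounds without camptothecin for a minimum 48 hr at 37 °C.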
DT40 TDP1 CPT: growth inhibition of DT40 Tdp1-/-;hTDP1 cells with camptothecin (screen for TDP1 inhibitors) | chicken DT40 Tdp1-/-;hTDP1 cells + 20 nM CPT, ATP luminescence, 48 h | Potency, µM (highest dose often 46.2 µM), without a hit: at the highest dose activity change, negative = growth inhibition, actives largely listed as inhibitors | 420,000 compounds, 12% hits; further: potency means the concentration at half of the fitted maximal effect; on the % scale 0 is the no-effect control and ±100 the full control effect; nearly all actives have a fitted effect of over 55% in size
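Chicken DT40 Tdp1-/- cells stably complemented with human TDP1 were seeded at 400 cells/well in medium containing 20 nM camptothecin, exposed to pin-transferred compounds, and grown at 37 °C for at least 48 hr. Viability was read as ATP luminescence.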
TGFb SMAD3 inh: blocks TGF-b signaling; HepG2 CAGA-GFP TGF-b/SMAD3 reporter, GFP fluorescence, 18 h; TGF-beta stimulated, 500 pg/mL final; Potency, µM (titrated, usually from 46.1 µM), without a hit: at the top dose activity, negative = inhibition, most hits filed as inhibitors; 410,000 compounds, 1.2% hits; AID 588855; further: potency means the concentration at half of the fitted maximal effect; on the % scale 0 is the no-effect control and ±100 the full control effect; nearly all actives have a fitted effect of over 65% in size
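Inhibition was scored as loss of TGF-beta-induced (500 pg/mL final, 18 hours, 37 degrees C) GFP in HEPG2 cells carrying a CAGA-GFP reporter, in DMEM with 1% FBS. Well GFP was summed per cell; Activity was normalised to unstimulated and stimulated DMSO wells, then concentration-response fitting.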
TDP1 inh: blocks human tyrosyl-DNA phosphodiesterase 1; Q9NUW8; recombinant TDP1, AlphaScreen DNA substrate cleavage; Potency, µM (titrated, usually from 130 µM), for the others: at the highest dose activity change, negative = inhibition, actives largely listed as inhibitors; 350,000 compounds, 0.28% hits; AID 485290; further: potency means the concentration at half of the fitted maximal effect; on the % scale 0 is the no-effect control and ±100 the full control effect; nearly all actives have a fitted effect of over 40% in size
Target sequence (Q9NUW8 whole entry, looked up): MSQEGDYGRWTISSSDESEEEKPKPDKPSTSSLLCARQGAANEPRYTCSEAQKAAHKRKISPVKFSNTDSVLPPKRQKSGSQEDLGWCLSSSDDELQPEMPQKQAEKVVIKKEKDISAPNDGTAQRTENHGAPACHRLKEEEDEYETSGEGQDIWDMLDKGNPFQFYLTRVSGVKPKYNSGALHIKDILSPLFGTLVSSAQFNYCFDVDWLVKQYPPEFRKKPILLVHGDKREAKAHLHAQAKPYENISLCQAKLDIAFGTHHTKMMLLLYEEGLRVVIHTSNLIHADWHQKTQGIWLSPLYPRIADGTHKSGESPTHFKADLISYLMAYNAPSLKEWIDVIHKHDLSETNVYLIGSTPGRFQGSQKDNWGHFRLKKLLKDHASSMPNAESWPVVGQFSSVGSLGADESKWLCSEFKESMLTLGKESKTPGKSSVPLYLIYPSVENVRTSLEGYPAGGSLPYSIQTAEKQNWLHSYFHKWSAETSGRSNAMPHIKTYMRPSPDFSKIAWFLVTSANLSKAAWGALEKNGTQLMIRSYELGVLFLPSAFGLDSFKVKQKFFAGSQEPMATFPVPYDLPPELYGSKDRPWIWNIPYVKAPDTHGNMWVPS
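Here, a 5' biotin and 3' phosphotyrosine-FITC DNA oligonucleotide reports Tdp1 activity: intact substrate bridges AlphaScreen beads, while cleavage leaves a 3' phosphate and drops signal. All incubations at room temperature.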
HepG2 viability: counter-screen for TGF-b inhibitors: cytotoxicity in HepG2 cells; HepG2 CAGA-GFP viability, ATP luminescence, 18 h; AID 588856; Potency, µM (titrated, usually from 46.1 µM), without a hit: at the top dose activity change, negative = cytotoxicity, actives largely listed as cytotoxic; 410,000 compounds, 0.76% hits; further: potency means the concentration at half of the fitted maximal effect
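HepG2 CAGA-GFP cells (1000/well, DMEM with 1% FBS) received compound, then TGF-beta at 500 pg/mL final, and were incubated 18 hours at 37 degrees C. Viability was read by CellTiter-Glo luminescence. Media-only wells were set as complete cell-killing and DMSO as no toxicity.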
IL1B secr inh: blocks inflammasome-driven IL-1 beta release; THP-1 LPS/ATP IL-1B secretion, AlphaLISA, 16 h; hits give low values; activity change, % at 57.5 µM; 360,000 compounds, 4.7% hits; AID 743279; in the data active means activity change below about -50%; inconclusive means mostly about -30% to -49%; further: on the % scale 0 is the no-effect control and ±100 the full control effect
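THP-1 cells pretreated 1 hr with compounds (up to 57.5 uM final), then stimulated with LPS (250 ng/mL final) plus ATP (1.25 mM final); secreted IL-1B measured by AlphaLISA after 16 hr, decreased signal indicating inhibition.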
* = called active by the depositor; i = inactive; ? = inconclusive; · = no result shown; ! = not confirmed by another sample; [ ] = another dose, or the depositor's remark. Compounds with a hit are over-represented: about 18% of the library has one in this group of screens. Unless noted, the call rests on the fitted dose curve; in most records, active means well fitted curve in the direction sought with a large enough effect; inconclusive means small, poorly fitted or top-dose-only effect, or another doubt; inactive means no such curve, though single readings can be large; an effect the other way counts as inactive or inconclusive.

SMILES	DT40 TDP1 no CPT	DT40 TDP1 CPT	TGFb SMAD3 inh	TDP1 inh	HepG2 viability	IL1B secr inh
O=C(NC1CCC(=O)N(CCOc2ccccc2)CC1)OCc1ccccc1 (stereo not given)	11µM*!	?	6%	·	-17%	0
CN(C)c1ccc(C(C(=O)NCC2CCCO2)N(C(=O)c2snc(C(N)=O)c2N)c2ccc3c(c2)OCO3)cc1 (stereo not given)	?	0%	6%	11%	-9%	-66*
O=C(Nc1nc2ccccc2n1CCN1CCOCC1)c1ccc(COc2ccccc2Br)o1	?	?	-3%	8%	-30%	-95*
Cc1ccc2nc(NCc3ccc(F)cc3)c3nncn3c2c1	?	?	0%	-2%	3%	-16
COc1ccc(CCN2C(=O)CN(C3CCCCCC3)C(=O)C2c2ccc(Cl)cc2)cc1OC (stereo not given)	18µM*	?	?	10%	-23%	·
CCC(C)[C@H]1COCCS(=O)(=O)N1Cc1ccc(Br)cc1 (stereo not given in full)	16µM*	18µM*	-4%	·	-19%	-3
CCOc1ccc(Nc2nc(Cc3nnc(SCC(=O)c4ccc(C)c(C)c4)o3)cs2)cc1	16µM*	29µM*	-13%	8%	-14%	14
C/C(CCN1CCCc2nc(C)c(C)cc21)=N\OC[C@@H](O)[C@@H]1O[C@@H]2OC(C)(C)O[C@@H]2[C@H]1O	·	·	·	10%[21 µM]	·	·
CCOc1ccc(S(=O)(=O)NCc2csc(C)n2)cc1	-26%	-27%	2%	-1%	7%	24
Cc1ccc(SCc2ccc(C(=O)Nc3ccccc3C(=O)NC(C)C)cc2)cc1	?	-1%	1%	-3%	5%	16
COc1cccc(NC(=O)CN(C)C(=O)c2cc(S(=O)(=O)N3CCCCC3)ccc2Cl)c1	?	?	0%	·	5%	7
COc1cccc(Nc2ncc3ncc(=O)n(CCC#N)c3n2)c1	-11%	-6%	·	·	·	·
CCC(C)NCCOCCOc1ccc(Br)cc1 (stereo not given)	23µM*	?	1%	-5%	-13%	?
COc1ccc(-c2csc(/C(C#N)=C(\O)CSc3nccn3C)n2)cc1OC	15µM*	?	12%	4%	16%	-15
O=C(C[C@H]1C[C@H](C(=O)N2CCCCC2)[C@@]2(CCc3ccccc3)c3[nH]c4ccc(Cl)cc4c3CCN2C1=O)NCc1ccco1	8.2µM*	7.3µM*	-16%	1%[56.1 µM]	-27%	-19
O=C(CCN1CCOCC1)NC12CC3CC(CC(C3)C1)C2	-9%	-3%	0%	·	3%	1
NC(=O)CC(NC(=O)c1cccc(Br)c1)c1ccc(NCC2CC2)c([N+](=O)[O-])c1 (stereo not given)	?	?	?	·	-1%	-11
CCCCCn1c(=O)c(C(=O)c2ccccc2)nc2ccccc21	23µM*	?	21%	3%	6%	-8
C=CCN1CCc2cc(O)c(O)cc2[C@H](c2ccccc2)C1	27µM*	?	·	?	·	·
CC1(C2CC2)NC(=O)N(CC(=O)Nc2ccc(SC(F)F)cc2)C1=O (stereo not given)	?	-22%	12%	0%	12%	-11
COc1ccc(OC)c(C2C(C(=O)c3cccs3)=C(O)C(=O)N2CCN2CCOCC2)c1 (stereo not given)	-2%	-27%	-2%	·	7%	6
O=C(CCCc1c[nH]c2ccccc12)NCc1ccccc1C(F)(F)F	?	-22%	?	·	-63%	-16
Oc1cc(-c2nc3ccccc3s2)cc2c1OCCN(Cc1cccn1-c1ccccn1)C2	0%	2%	·	·	·	·
Cc1nnc(NCc2ccc(F)cc2)c2c1nnn2Cc1ccccc1Cl	2.3µM*	2.9µM*	19%	-2%	4%	·
CCc1nnc(NC(=O)[C@@H](NS(=O)(=O)c2ccc3c(c2)OCCO3)C(C)C)s1	?	-11%	-6%	·	1%	-4
SMILES	DT40 TDP1 no CPT	DT40 TDP1 CPT	TGFb SMAD3 inh	TDP1 inh	HepG2 viability	IL1B secr inh
O=C(NC(=S)NCCN1CCOCC1)c1ccc(F)cc1	-19%	-13%	-3%	1%	0%	i
CS(=O)(=O)c1cccc(S(=O)(=O)N2CCCCCC2)c1	10%	2%	-6%	3%	-13%	-2
Cc1ccc(NC(=S)Nc2ccc(F)cc2)cc1C	?	?	?	3%	-50%	-58*
C[C@@H]1Cn2cnc(C(=O)Nc3cccc(Cl)c3)c2C(=O)N1	?	?	-9%	·	-23%	0
CCOC(=O)N1CCC(Nc2c(-c3ccccc3)c(=O)c2=O)CC1	23µM*	?	-1%	1%	-3%	6
O=C(Nc1cccc(-n2cnnn2)c1)c1cc2ccccc2o1	-26%	-26%	17%	4%	13%	-29
Cn1c(SCC(=O)c2ccccc2)nnc1-c1cccs1	?	-1%	-20%	·	3%	0
O=C1N[C@@H](Cc2ccccc2)C(=O)N2[C@@H]1C[C@@]1(Br)c3ccccc3N(S(=O)(=O)c3ccccc3)[C@@H]21	-26%	-18%	?	·	-2%	-2
CC[C@]1(O)C[C@@H]2CN(CCc3c([nH]c4ccccc34)[C@@](C(=O)OC)(c3cc4c(cc3OC)N(C)C3[C@]45CCN4CC=C[C@](CC)(C45)[C@@H](OC(C)=O)[C@]3(O)C(=O)OC)C2)C1 (stereo not given in full)	0.016µM*	0.025µM*	·	9%	·	·
COc1ccc(NC(=S)N(CCCN2CCC(C)CC2)Cc2cccs2)cc1Cl	18µM*	26µM*	?	-5%	-27%	?
O=C(NCc1cccc(Cl)c1)c1ccc2c(Cl)c3c(nc2c1)CCCC3	15µM*	?	-9%	5%	-2%	·
COc1ccc(C(C)(O)c2nc(-c3csc4ccccc34)cs2)cc1 (stereo not given)	4.6µM*	2.9µM*	?	·	-10%	54
C=CCN(CC=C)S(=O)(=O)c1ccc(F)cc1	-15%	6%	0%	-1%	-17%	5
CC(C)n1cnc2c(NCc3ccccc3)cc(N[C@H](C)CO)cc21	4.6µM*	2.3µM*	?	11%	0.63µM*	110
COC(=O)c1ccc(-n2c(C)cc(/C=N/Nc3nc(C)cc(=O)[nH]3)c2C)cc1	16µM*	15µM*	-6%	·	-12%	13
